Shown are actives, neighbours in structure and some others; about 1.9% of the full set was active somewhere.
L929 necroptosis: inhibitors of zVAD-triggered necroptosis, primary screen, L929 cells; viability rescue, % at 10 µM; 220,000 compounds, 0.38% hits; L929 zVAD necroptosis rescue, ATP luminescence, 24 h; with zVAD 60 µM;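 active means activation, scaled between plate controls, above about 75%, limit read from the data; inactive means activation under that limit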;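 further: 0% = zVAD with DMSO and 100% = DMSO alone without zVAD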
HSF1 activator: HSF-1 activators, primary screen, NIH3T3-HGL cells, MG132 stress, luminescence, single point; NIH3T3-HGL HSF-1 luciferase reporter, 8 h; 100% = twice DMSO control signal; 300,000 compounds, 1.7% hits; AID 504408, 2011; activation, % at 9 µM;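 active means mean replicate activation of at least 50% with a set share of replicates each reaching 50%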;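 further: 0% = median of the neutral control wells and 100% = twice that signal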
TNF necrop inh: inhibitors of TNF-alpha triggered necroptosis, primary screen, cell-based, Jurkat FADD-/-, single concentration; Jurkat FADD-/- TNF necroptosis rescue, ATP luminescence, 24 h; 0 = TNF only, 100 = no-TNF cells; 220,000 compounds, 0.068% hits; activation (protection from cell death), % at 10 µM;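 active means activation, meaning protection from cell death, of at least 50% relative to plate controls; inactive means activation below 50%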;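 further: necroptosis triggered by 40 ng/mL TNF-alpha added together with compound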
Hsp70 act: Hsp70 transcriptional activators, primary screen, cell-based, HeLa, Hsp70 promoter luciferase, luminescence, 10 µM; AID 1203, 2008; 200,000 compounds, 0.04% hits; HeLa Hsp70 promoter luciferase reporter; scaled: vehicle 0, proteasome-inhibitor control 100%; activation, % at 10 µM;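 active means activation above the mean across all tested compounds plus 3 SD, cutoff set per campaign, cut at about 5.5% in these data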;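 further: 100% = MG132 at 30 µM as the positive control and 0% = DMSO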
* = called active by the depositor; u = inconclusive; x = not tested or not shown.

SMILES	L929 necroptosis	HSF1 activator	TNF necrop inh	Hsp70 act
S=C1NC2=C(CCC/C2=C\c2ccccc2)C(c2ccccc2)N1 (centres undefined)	0	11	-5	0
CCn1nc(C)cc1C(=O)Sc1ccc(Cl)cc1Cl	0	52*	-13	x
CNC(=O)Nc1cc(NC(=O)NC)cc(C(F)(F)F)c1	1	1	2	x
Cc1cccn2c(=O)c3cc(S(=O)(=O)c4ccc(F)cc4)c(=N)n(Cc4ccco4)c3nc12	-1	98*	-5	x
Cc1oc2ccc(NS(=O)(=O)c3ccc(C(C)(C)C)cc3)cc2c1C(=O)Nc1ccccc1	3	61*	4	0
O=C(c1cnn(-c2ccccc2)c1)c1ccc2ccccc2c1O	0	58*	-3	0
CCSCCc1nnc(NC(=O)Nc2cccc(C(F)(F)F)c2)s1	56	-36	-7	0
Cc1ccc(N=C2C(=O)Nc3ccccc32)cc1C	x	51*	x	x
CCOC(=O)/C(C#N)=C1\C(=O)N(Cc2ccccc2)c2ccccc21	1	-8	-4	x
CC(C)c1ccc(/C=N/NC(=O)c2cccc(Cl)c2)cc1	3	55*	-5	0
O=C(c1cccc(C(F)(F)F)c1)c1c[nH]c(C(=O)NCCCN2CCOCC2)c1	4	0	2	0
N#C/C(=C/c1cccnc1)c1ccccc1	x	11	x	x
COC(=O)C1=C(C)N(Cc2ccc(C)cc2)C(=O)/C1=C\c1cc(OC)c(OC)c(OC)c1	1	98*	3	0
CCOC(=O)C1=C(C)Nc2nc3ccccc3n2C1c1ccncc1 (centres undefined)	1	80*	2	0
O=C(Nc1ccc(Cl)c(Cl)c1)Nc1ccccc1O	2	92*	0	x
COc1cccc(-n2c(=O)n(Cc3ccccc3)c(=O)c3[nH]cnc32)c1	-1	8	-1	x
O=C(Nc1ccc(S(=O)(=O)N2CCCCC2)cc1)C1CC(=O)N(c2ccc(Cl)cc2)C1 (centres undefined)	x	2	x	x
COc1ccc(C2=C(C)C(N3CCN(C(=O)c4ccco4)CC3)=NS2(=O)=O)cc1	x	-8	x	x
CCOc1ccc(N2C(=O)C(=O)/C(=C(/O)c3ccccc3)C2c2ccccc2[N+](=O)[O-])cc1 (centres undefined)	-1	-12	-18	x
Cc1ccc2cccc(NC(=O)C(F)(F)F)c2n1	0	215*	-3	0
CC(=O)c1sc(Nc2nc3ccc(F)cc3s2)nc1C	0	82*	-6	0
Cc1ccc(C(=O)NCCN2CCN(C(=O)c3ccc(C)c(C)c3)CC2)cc1C	x	-9	x	x
Cc1nnc(N/N=C/c2c(Cl)cccc2Cl)n1N	-2	17	-1	0
Cc1ccc(OCC(=O)N2CCc3ccccc3C2)c(C)c1	x	10	x	x
COc1c(O)ccc(C2NC(=O)NC(C)=C2C(=O)Nc2ccccc2C)c1[N+](=O)[O-] (centres undefined)	0	-1	-1	0
SMILES	L929 necroptosis	HSF1 activator	TNF necrop inh	Hsp70 act
O=C(Cc1c(F)cccc1Cl)Nc1nc2ccccc2s1	17	62*	4	0
CSCCC(NC(=O)c1ccco1)C(=O)Nc1ccc(C)cn1 (centres undefined)	x	-11	x	x
O=C(CSc1nc2ccccc2s1)N1c2ccccc2Sc2ccc(Cl)cc21	2	19	-3	-1
N#C/C(=C\c1cccnc1)c1nc2c(s1)CCCC2	3	107*	-1	0
COc1cc(/C=N/NC(=O)c2ccc([N+](=O)[O-])cc2Cl)cc(Br)c1O	2	46	4	0
COc1ccc(C2c3[nH]c4ccccc4c3CCN2C(=O)Cc2nonc2C)c(F)c1 (centres undefined)	0	43	2	x
Cc1nc(NC(=O)CN2CCN(c3cccc(Cl)c3)CC2)sc1C(=O)N(C)C	x	-7	x	x
Cc1cc(C)c(C)c(OCCCCN2CCCCC2)c1	x	3	x	x
Cc1cccc(N=Nc2ccc(O)c3ncccc23)c1	23	241*	-24	0
Cc1ccc(NC(=O)/C=C/c2cccs2)c([N+](=O)[O-])c1	1	63*	-14	0
Cc1occc1C(=O)N/N=C/c1cccc2ccccc12	x	63*	x	x
O=[N+]([O-])c1cc([N+](=O)[O-])c(Oc2c(F)ccc(F)c2F)cc1NN1CCCCC1	x	17	x	x
Brc1ccc(-c2ccc(/C=N/Nc3nc4ccccc4[nH]3)o2)cc1	1	163*	1	0
Cc1cc(C)n2nc(C(=O)Nc3nccs3)nc2n1	0	21	1	0
COc1cc(-c2nnc(SC/C=C/c3ccccc3)n2N)cc(OC)c1OC	2	79*	-4	0
CC(C)c1ccc(S(=O)(=O)c2cn(Cc3ccc(F)cc3)c3cc4c(cc3c2=O)OCO4)cc1	0	-31	3	0
CCNC(=O)C(=O)NCc1ccncc1	1	u	1	0
O=C(Nc1ccc(F)cc1)c1csc(Cc2ccccc2)n1	3	59*	0	0
C=CCn1c(C)nc2c(sc3nc4c(cc32)COC(C)(C)C4)c1=O	1	53*	1	x
COc1ccc(OC)c(/C=C/C(=O)c2ccc3c(c2)OCCO3)c1	x	66*	x	x
Cc1ccc(NC(=O)/C=C/C(=O)O)c([N+](=O)[O-])c1	1	24	1	0
CCn1nc(C)cc1-c1nnc(Sc2ncc([N+](=O)[O-])s2)n1C	x	122*	x	x
Cc1cc(Cl)ccc1NC(=S)Nc1ccccn1	1	55*	1	0
COc1ccc(C(=O)/C=C2/C(=O)Nc3ccccc32)cc1OC	x	243*	x	x
CN(C(=O)c1ccco1)c1nc2c(s1)CCCC2	-1	62*	-2	0
SMILES	L929 necroptosis	HSF1 activator	TNF necrop inh	Hsp70 act
CCOC(=O)CNC(c1ccccc1)c1cc(Br)ccc1NC(=O)CCN1CCOCC1 (centres undefined)	-1	63*	1	0
CCOCCCNC(=O)c1c(N)n(-c2ccc3c(c2)OCO3)c2nc3ccccc3nc12	3	5	0	x
CCOc1ccc(CN(C)CC(O)COC(c2ccc(OC)cc2)c2ccc(OC)cc2)cc1 (centres undefined)	x	57*	x	x
C/C(=N\O)c1sc(-c2ccccc2)nc1C	4	72*	-1	1
O=C(c1cccs1)N1CCn2c1nc1ccccc12	1	17	-7	0
Nn1c(Cc2ccccc2F)nnc1SCn1nnc2ccccc2c1=O	-1	11	-1	0
CCc1ccc(OCC(=O)N2CCc3ccccc32)cc1	x	65*	x	x
CCOc1ccc(-c2cn(-c3ccc(OC)cc3)c(SC)n2)cc1	0	62*	1	0
Cc1oc(-c2ccoc2)nc1CN(CC1CCC(=O)N1)C(C)C (centres undefined)	1	72*	0	0
Cc1ccc(CSCC(=O)NCc2ccc(F)cc2)cc1	1	-37	6	0
COc1cccc2sc(Nc3nnc(-c4cccs4)o3)nc12	14	301*	-11	0
O=C(CSc1nc2c(c(=O)[nH]1)CCC2)Nc1cccc(F)c1	x	32	x	x
COc1ccccc1NC(=S)N/N=C/c1ccc(O)cc1	1	81*	2	0
CCOc1ccc(-c2nnc(-c3snc(-c4ccc(F)cc4)c3N=CN(C)C)o2)cc1	1	-8	1	0
